Some structures have more than one record in an assay (separate samples or runs), and their calls can disagree. The source made the active and inactive calls. Rule for the calls: active = hit-call score of the fitted dose curve at least 0.9, where 1 is the maximum; inactive = score below 0.9.

This experiment in a line: CCTE_Shafer_MEA_acute_burst_duration_mean: CCTE's Neural Acute Assay for Mean Burst Duration, Shafer Lab (AID 2284014). The method, then: CCTE_Shafer_MEA_acute assay is conducted using Axion Biosystems 48 well microelectrode array (MEA) plates and Maestro recording system. Each well of the MEA plate contains a grid of 16 microelectrodes embedded in the culture surface. Electrically active cells, such as neurons, can be cultured over the electrodes, and electrical activity in these cells can be recorded extracellularly. The spontaneous firing of neurons is captured from each electrode on a microsecond timescale providing both temporally and spatially precise data. […] The CCTE_Shafer_MEA_acute assay uses primary cultures of rat cortical neurons. As these cultures mature over time, neural networks develop functional activity and form cohesive networks in which electrical activity can be highly coordinated. Baseline 40-minute recordings are made on days post-plating 13 or 15, followed by a secondary 40-minute recording after chemical exposure.CCTE_Shafer_MEA_acute_burst_duration_mean is a component of the CCTE_Shafer_MEA_acute assay. It measures the average time from the first spike (action potential firing) to the last spike in a single-electrode burst (temporally-clustered group of spikes) during a recording in a microelectrode array (MEA) using Axion Biosystems Maestro 768 channel amplifier with the AxIS adaptive spike detector. The recordings before and after chemical treatment are used to calculate a percent change in the mean burst duration in each well.Data from the assay component CCTE_Shafer_MEA_acute_burst_duration_mean was analyzed into 1 assay endpoint. This assay endpoint, CCTE_Shafer_MEA_acute_burst_duration_mean, was analyzed in the negative analysis fitting direction relative to DMSO as the negative control and baseline of activity. Using a type of functional reporter, gain or loss-of-signal activity can be used to understand electrical activity.
Spontaneous activity in the cortical cultures was recorded using an Axion Biosystems Maestro 768 channel amplifier and Axion Integrated Studios (AxIS) v1.8 (or later) software. The amplifier recorded from all channels simultaneously (gain = 1200 x; sampling rate = 12.5 kHz/channel): raw signals were filtered with a Butterworth band-pass filter (300-5000 Hz), which filters out slower local field potentials leaving only fast potentials, i.e., "spikes", arising from extracellular currents associated with action potentials (Pine 2006; Wheeler and Nam 2011). On-line spike detection of filtered signals was conducted with the AxIS adaptive spike detector, using a threshold of 8x the root mean squared (rms) noise on each channel. Any electrodes with rms noise levels greater than 5 uV were grounded (e.g., no data were recorded). Once grounded, an electrode was grounded for the duration of the experiment. All recordings were conducted at 37 C. Wells were deemed usable if on the day of the exposure >/= 10 electrodes were active (defined as >/= 5 spikes/min). On DIV 13 or 15, a minimum of three wells from one cortical culture preparation were treated with each compound (0.03-40 uM). Prior to recording baseline activity, each mwMEA plate was placed in the Maestro at 37 C and allowed to sit for 20 min while firing rates stabilized. Baseline activity (40 min) was recorded before the addition of each compound. An additional 40 min of spontaneous activity was recorded in the presence of each compound. Changes in network parameters relative to baseline were assessed following compound treatment.
In the case of `CCCCCCCCCC[N+](C)(C)CCCCCCCCCC`, the result was inactive.

As for `CCC(C)(CC)c1cc(NC(=O)c2c(OC)cccc2OC)on1`, the outcome was inactive. Turning to `CC#Cc1cc(C)nc(Nc2ccccc2)n1`, the outcome was inactive.

For the compound `c1ccc(-c2ccccc2)cc1`, the call was inactive. In the case of `C=CC(N)=O`, the compound was called inactive. Consider `CC(C)C(=O)OCC(C)(C)C(OC(=O)C(C)C)C(C)C` (configuration not stated), for which the compound was called inactive.

For the compound `O=C(NC(=O)c1c(F)cccc1F)Nc1cc(Cl)c(OC(F)(F)C(F)F)c(Cl)c1`, the outcome was inactive. `COc1ccc(O)c(C(C)(C)C)c1`: the result was inactive and the AC50 is 4.04 µM (active). For the compound `CCC(C)c1cc([N+](=O)[O-])cc([N+](=O)[O-])c1O` (configuration not stated), the compound was called inactive.

Consider `CN(C)CCO`, for which the compound was called inactive. As for `CO/C=C(/C(=O)OC)c1ccccc1COc1cccc(C(F)(F)F)n1`, the call was inactive. As for `Oc1ccc(C(c2ccc(O)cc2)(C(F)(F)F)C(F)(F)F)cc1`, the compound was called inactive. Regarding `ClC1=C(Cl)[C@]2(Cl)[C@@H]3[C@@H](Cl)[C@H]4O[C@H]4[C@@H]3C1(Cl)C2(Cl)Cl`, the outcome was inactive. Still for that read-out and setting: as for `Clc1ccc(C(Cl)(Cl)Cl)cc1`, the entry is “inactive”.

As to `CCC(C)(c1ccc(O)cc1)c1ccc(O)cc1`, the outcome was inactive.

Take `ClC(Cl)=C(c1ccc(Cl)cc1)c1ccc(Cl)cc1`: the compound was classed as inactive. As to `O=C(O)C(F)(F)C(F)(F)C(F)(F)C(F)(F)C(F)(F)F`, the compound was called inactive. Regarding `ClC1=C(Cl)[C@]2(Cl)[C@@H]3[C@H]4C[C@H]([C@@H]5O[C@H]45)[C@@H]3[C@@]1(Cl)C2(Cl)Cl`, the AC50 is 1.05 µM (active). For `ClC1=C(Cl)[C@]2(Cl)[C@@H]3[C@@H]4C[C@@H]([C@H]5O[C@@H]45)[C@@H]3[C@@]1(Cl)C2(Cl)Cl`, the result was inactive. The same measure, in the same setting: the result for `O=C(N[C@H]1CN2CCC1CC2)c1cc2ccoc2cn1` reads “inactive”. For the compound `CCCCCCCCCc1ccc(O)cc1`, the concentration at half-maximal activity (AC50) is 20 µM (active). As for `CCCN(CCC)N=O`, the compound was classed as inactive.

Consider `CC(c1ccc(O)cc1)(c1ccc(O)cc1)c1ccc(O)cc1`, for which the call was inactive. In the case of `COS(=O)(=O)OC`, the compound was classed as inactive. The same measure, in the same setting: the result for `CCSC(=O)N(CC)C1CCCCC1` reads “inactive”. `Nc1ccc(-c2ccc(N)cc2)cc1`: the result was inactive.

(Values after PubChem BioAssay (EPA / NIEHS).)
